# Results filed as inconclusive are left out. Entries that show only a call come without a potency. Unmarked numbers belong to inactive results. Active and inactive are the calls of the source. Calls come from the whole dose curve; as a rule, active = well fitted curve in the direction sought with a large enough effect; inconclusive = small, poorly fitted or top-dose-only effect, or another doubt; inactive = no such curve, though single readings can be large; an effect the other way counts as inactive or inconclusive.
# Experiments:
# [1] = P-glycoprotein substrates identified in KB-3-1 adenocarcinoma cell line, qHTS therapeutic library screen (AID 1346986); note: nearly all actives have a fitted effect of over 60% in size
# How it was run: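 KB-3-1 parental cells and P-gp-overexpressing KB-8-5-11 (colchicine omitted during assay) plated at 500 cells/well, dosed in dose-response, incubated 72 h at 37 degree C. CellTiter-Glo luminescence read; KB-8-5-11 also tested with tariquidar.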
# [2] = P-glycoprotein substrates identified in KB-8-5-11 adenocarcinoma cell line, qHTS therapeutic library screen (AID 1346987); note: nearly all actives have a fitted effect of over 65% in size; for activity change, negative = cytotoxicity: series mostly up to about 44 µM
# How it was run: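 P-gp-mediated resistance screen: KB-8-5-11 cells treated 72 h with compounds in dose-response. CellTiter-Glo viability.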
# [3] = tested on: Zika virus NS2B-NS3 protease (unlinked complex); assay: Primary screen GU Rhodamine qHTS for Zika virus inhibitors: Unlinked NS2B-NS3 protease assay (AID 1347159); note: nearly all actives have a fitted effect of over 60% in size; note: potency is the fitted concentration of half-maximal effect
# How it was run: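 Percent inhibition derives from the 15-min fluorescence change (ex 480, em 540 nm), normalized to no-enzyme and no-inhibitor wells. Reactions contained 25 nM NS2B-NS3 complex and 1.5 microM substrate in 10 mM Tris-HCl pH 8.0.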
# [4] = tested on: Zika virus NS2B-NS3 protease (linked construct); assay: Primary screen NINDS Rhodamine qHTS for Zika virus inhibitors (AID 1347160); note: nearly all actives have a fitted effect of over 55% in size; note: potency is the fitted concentration of half-maximal effect
# How it was run: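 In 10 mM Tris-HCl pH 8.0 containing 0.01% Tween 20, linked NS2B-NS3 protease (25 nM final) is exposed to test compounds for 15 min. Cleavage of 1.5 microM Rhodamine110 substrate is tracked by fluorescence over 15 min.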
# [5] = tested on: Zika virus NS2B-NS3 protease (linked construct); assay: Confirmatory screen NINDS AMC qHTS for Zika virus inhibitors (AID 1347152); note: potency is the fitted concentration of half-maximal effect; nearly all actives have a fitted effect of over 70% in size
# How it was run: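 Linked NS2B-NS3 protease, 1 nM, in 10 mM Tris-HCl pH 8.0, 0.01% Tween 20; compounds preincubated 15 min at room temperature. Nle-KRR-AMC 10 microM (Km 18.3 µM); 15-min fluorescence change (340/450 nm) fitted to 4-parameter Hill.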
# [6] = Confirmatory screen NINDS Rhodamine qHTS for Zika virus inhibitors (AID 1347161); note: potency is the fitted concentration of half-maximal effect; nearly all actives have a fitted effect of over 60% in size
# How it was run: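 Each compound, titrated, sat 15 min with 25 nM linked protease before 1.5 microM Rhodamine110 substrate went in. Fluorescence gain over the next 15 min, in pH 8.0 Tris with Tween 20, gave Hill-fitted curves.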
smiles,measurement,setting,value
NC(=O)[C@H](Cc1ccccc1)NC(=O)[C@H](CCCN=C(N)N)NC(=O)C12CC3CC(CC(C3)C1)C2,outcome,[1],inactive [at 9.29 µM]
same,outcome,[2],inactive [at 9.29 µM]
same,"activity change, negative = inhibition",[3],-7.71% [at 19.1 µM]
COC(=O)C1=COC(OC2OC(CO)C(O)C(O)C2O)C2C(C)C(OC(C)=O)C(OC(=O)c3ccccc3)C12 (centres undefined),Potency,[1],inactive
same,Potency,[2],inactive
same,Potency,[3],inactive
same,Potency,[4],inactive
C=C1CCC2(OC1)OC1CC3C4CC=C5CC(O)CC(O[C@@H]6OC[C@H](OC(=O)C(O)C(C)CC)[C@H](O)[C@H]6O[C@@H]6O[C@@H](C)[C@H](O)[C@@H](O)[C@H]6O)C5(C)C4CCC3(C)C1C2C (some centres undefined),outcome,[1],inactive [at 9.29 µM]
same,outcome,[2],inactive [at 9.29 µM]
same,Potency,[3],inactive
COc1cc2nc(=NC(=O)c3cccnc3)n3c(c2cc1OC)NCC3,Potency,[1],inactive
same,Potency,[2],inactive
same,Potency,[3],inactive
C=C1C2(C)CC3C4(C)C=CC(=O)OC(C)(C)C4CCC3(C)C1(C(=O)OC)C(=O)C(C)(O)C2=O (centres undefined),Potency,[1],inactive
same,Potency,[2],inactive
same,Potency,[3],inactive
C[C@@]1(O)[C@H](O)[C@@H](CO)O[C@H]1n1cnc2c(=O)[nH]c(N)nc21,Potency,[1],inactive
same,Potency,[2],inactive
same,Potency,[3],inactive
C[C@@H]1O[C@@H](O[C@H]2[C@H](O[C@H]3[C@H](O[C@H]4CC[C@@]5(C)C(CC[C@]6(C)C5CC=C5[C@@H]7CC(C)(C)C[C@@H](O)[C@]7(C)CC[C@]56C)[C@@]4(C)CO)O[C@H](C(=O)O)[C@@H](O)[C@@H]3O)O[C@H](CO)[C@H](O)[C@@H]2O)[C@H](O)[C@H](O)[C@H]1O (some centres undefined),outcome,[1],inactive [at 9.29 µM]
same,outcome,[2],inactive [at 9.29 µM]
same,Potency,[3],inactive
CC1(C)CC[C@]2(C(=O)O)CC[C@]3(C)C(=CCC4[C@@]5(C)CC[C@H](O[C@@H]6O[C@H](C(=O)O)[C@@H](O)[C@H](O[C@@H]7O[C@H](CO)[C@H](O)[C@H](O)[C@H]7O)[C@H]6O[C@@H]6O[C@H](CO)[C@@H](O)[C@H](O)[C@H]6O)C(C)(C)C5CC[C@]43C)[C@@H]2C1 (some centres undefined),outcome,[1],inactive [at 5.11 µM]
same,"activity change, negative = cytotoxicity",[2],3.75% [at 5.11 µM]
same,Potency,[3],5.62 µM (active)
COc1c(-c2ccc(O)cc2)cc(OC)c2c1oc1cc(O)c(OC3OC(CO)C(O)C3O)cc12 (centres undefined),Potency,[1],inactive
same,Potency,[2],inactive
same,Potency,[3],15.8 µM (active)
Cc1ccc(-c2c(-c3nn(C)c4ncnc(N5CCC(N6CCCCC6)C5)c34)cnn2C)cc1 (centres undefined),Potency,[1],inactive
same,Potency,[2],inactive
same,Potency,[3],inactive
CC1(C)C2CCC1(C)C(OC(=O)C(O)(CC(=O)O)CC(=O)O)C2 (centres undefined),Potency,[1],inactive
same,Potency,[2],inactive
same,Potency,[3],inactive
CC1(C)Oc2ncnc(N)c2N=C1c1ccc(C2CCC(CC(=O)O)CC2)cc1 (centres undefined),Potency,[1],inactive
same,Potency,[2],inactive
same,Potency,[3],inactive
same,Potency,[4],inactive
CC(=O)OC1C(C)C2C(OC3OC(CO)C(O)C(O)C3O)OC=C(C(=O)O)C2C1OC(=O)c1ccccc1 (centres undefined),Potency,[1],inactive
same,Potency,[2],inactive
same,Potency,[3],inactive
CN1CCN(C2=Nc3ccccc3Nc3ccc(O)cc32)CC1,Potency,[1],inactive
same,Potency,[2],inactive
same,Potency,[3],inactive
COc1cc(/C=C/CO[C@@H]2O[C@H](CO)[C@@H](O)[C@H](O)[C@H]2O)cc(OC)c1O[C@@H]1O[C@H](CO)[C@@H](O)[C@H](O)[C@H]1O,Potency,[1],inactive
same,Potency,[2],inactive
same,Potency,[3],inactive
C[C@@H]1O[C@@H](O[C@@H]2[C@@H](O)[C@H](O[C@H]3[C@H](O[C@H]4CC[C@@]5(C)C(CC[C@]6(C)C5CC=C5[C@@H]7CC(C)(C)CC[C@]7(C(=O)O[C@@H]7O[C@H](CO)[C@@H](O)[C@H](O)[C@H]7O)CC[C@]56C)C4(C)C)O[C@H](C(=O)O)[C@@H](O)[C@@H]3O)OC[C@H]2O)[C@H](O)[C@H](O)[C@H]1O (some centres undefined),outcome,[1],inactive [at 9.29 µM]
same,"activity change, negative = cytotoxicity",[2],6.37% [at 9.29 µM]
same,Potency,[3],inactive
C/C(=C\CCC(C)CCO)C(=O)OC[C@H]1O[C@@H](O[C@@H]2OC=C(C(=O)O)[C@H]3CC[C@](C)(O)[C@@H]23)C(O)[C@@H](O)C1O (some centres undefined),Potency,[1],inactive
same,Potency,[2],inactive
same,Potency,[5],13.6 µM (active)
same,Potency,[3],7.94 µM (active)
same,Potency,[4],5.62 µM (active)
same,Potency,[6],2.15 µM (active)
CC(C)CC(=O)O[C@@H]1O[C@H](CO)[C@@H](O[C@H]2O[C@H](C)[C@@H](N[C@H]3C=C(CO)[C@@H](O[C@H]4O[C@H](CO)[C@@H](O[C@H]5O[C@H](CO)[C@@H](O[C@H]6O[C@H](CO)[C@@H](O)[C@H](O)[C@H]6O)[C@H](O)[C@H]5O)[C@H](O)[C@H]4O)[C@H](O)[C@H]3O)[C@H](O)[C@H]2O)[C@H](O)[C@H]1O,outcome,[1],inactive [at 9.29 µM]
same,"activity change, negative = cytotoxicity",[2],8.1% [at 9.29 µM]
same,Potency,[3],inactive
